Each structure is given as a SMILES string. The campaign covered roughly 39,000 compounds. About 500 (1.3%) were called active. The entries come from a sample that favours actives as a whole.

This assay deals with S. aureus RN4220. Put plainly: growth inhibition call (relative growth <= 0.2). To be noted: 50 µM.
In the case of `CN1C(=O)c2cc(NC(=O)C3CCOCC3)ccc2OC[C@H]2O[C@@H](CC(=O)NCc3ccccc3F)CC[C@H]21`, the growth inhibition call was “inactive”.
As for `Cc1ccc(S(=O)(=O)N(C)C[C@H]2Oc3ccc(NS(=O)(=O)c4c(C)noc4C)cc3CC(=O)N([C@@H](C)CO)C[C@H]2C)cc1`, the growth inhibition call is “inactive”.
In the case of `CC(=O)OC1CC2(C)C(CC(O)C3C4(C)CCC(O)C(C)C4CCC32C)C1=C(CCC=C(C)C)C(=O)O` (stereo not drawn), the growth inhibition call is “active”.
In the case of `COC1CC(OC2C(C)=CCC3CC(CC4(CCC(C)C(C5CCCCC5)O4)O3)OC(=O)C3C=C(C)C(=NO)C4OCC(=CC=CC2C)C34O)OC(C)C1O` (stereo not drawn), the growth inhibition call is “inactive”.
With `C[C@@H]1CN([C@@H](C)CO)C(=O)c2cccc(NC(=O)C3CCCCC3)c2O[C@@H]1CN(C)C(=O)Nc1ccc(C(F)(F)F)cc1` the entry was “active”; with `Cn1cnc(S(=O)(=O)N2CC[C@H]3NC(=O)C[C@H]32)c1`, “inactive”; with `Cc1cc(C)cc(C(=O)N(C)[C@H](Cc2ccc(-c3ccccc3)cc2)C(=O)N[C@@H](Cc2c[nH]c3ccccc23)C(=O)O)c1`, “active”.
Regarding `C[C@@H]1CN([C@@H](C)CO)C(=O)c2cc(C#Cc3ccncc3)cnc2O[C@H]1CN(C)S(=O)(=O)c1ccccc1F`, the growth inhibition call is “inactive”.
For `C[C@H]1CN([C@@H](C)CO)C(=O)CCCn2cc(nn2)CO[C@@H]1CN(C)C(=O)Nc1ccc(C(F)(F)F)cc1` the value was “inactive”.
With `C[C@@H]1CN([C@H](C)CO)C(=O)c2cccc(NC(=O)Nc3cccc4ccccc34)c2O[C@@H]1CN(C)CC1CCCCC1` the entry was “inactive”; with `C[C@H](CO)N1C[C@H](C)[C@H](CN(C)C(=O)Nc2ccccc2)Oc2c(NS(=O)(=O)c3cn(C)cn3)cccc2C1=O`, “inactive”; with `COC1(NC(=O)Cc2cccs2)C(=O)N2C(C(=O)[O-])=C(COC(N)=O)CSC21.[Na+]` (stereo not drawn), “active”.
With `CC(C)c1onc(-c2c(Cl)cccc2Cl)c1COc1ccc(/C=C/c2cccc(C(=O)O)c2)c(Cl)c1` the entry was “active”.
Regarding `COc1ccc2c3c([nH]c2c1)[C@@H](CO)N(C[C@]13CCN(CC1)CC1CCCCC1)C(=O)Nc1cccc(c1)F`, the growth inhibition call was “active”.
Consider `C[C@@H](O[C@H]1OCCN(Cc2n[nH]nc2CN(C)C)[C@H]1c1ccc(F)cc1)c1cc(C(F)(F)F)cc(C(F)(F)F)c1`, for which the growth inhibition call was “active”.
For `O=C(NCC(F)(F)F)[C@H]1[C@H](CO)[C@H]2Cn3c(cccc3=O)[C@@H]1N2C(=O)C1CCC1` the value was “inactive”.
`COc1ccc(CN(C)C[C@H]2OCCCC[C@@H](C)Oc3ccc(NC(=O)Nc4ccc5c(c4)OCO5)cc3C(=O)N([C@H](C)CO)C[C@H]2C)cc1`: the growth inhibition call is “inactive”.
With `CC(C)NC(=O)Nc1ccc2c(c1)CC(=O)N([C@H](C)CO)C[C@@H](C)[C@@H](CN(C)Cc1ccc(Oc3ccccc3)cc1)O2` the entry was “inactive”; with `C[C@H]1CN([C@@H](C)CO)C(=O)c2cc(NC(=O)Cn3cnnn3)ccc2O[C@@H]1CN(C)C(=O)Nc1ccccc1`, “inactive”.
For `C[C@@H]1CN([C@H](C)CO)C(=O)c2cc(NC(=O)Nc3ccccc3)ccc2O[C@@H](C)CCCCO[C@@H]1CN(C)Cc1ccccc1` the value was “inactive”; for `C[C@@H]1CN([C@H](C)CO)C(=O)c2cccc(NC(=O)c3cnccn3)c2O[C@H]1CN(C)S(=O)(=O)c1ccccc1`, “inactive”.
For `O=C(C[C@@H]1CC[C@@H]2[C@H](COC[C@H](O)CN2C(=O)Nc2ccc(Cl)c(Cl)c2)O1)NCc1ccncc1` the value was “inactive”.
For `O=c1[nH]c(=O)n([C@H]2C[C@H](O)[C@@H](CO)O2)cc1F`, the growth inhibition call was “active”.
Regarding `CC(C)NC(=O)Nc1ccc2c(c1)C(=O)N([C@@H](C)CO)C[C@@H](C)[C@H](CN(C)C(=O)Nc1ccc3c(c1)OCO3)O2`, the growth inhibition call was “inactive”.
With `COC1(NC(=O)CSCC#N)C(=O)N2C(C(=O)[O-])=C(CSc3nnnn3C)CSC21.[Na+]` (stereo not drawn) the entry was “active”.
With `CCCCCCOC(=O)/N=C(/N)c1ccc(NCc2nc3cc(C(=O)N(CCC(=O)OCC)c4ccccn4)ccc3n2C)cc1` the entry was “inactive”; with `Cn1nnnc1SCC1=C(C(=O)[O-])N2C(=O)C(NC(=O)C(O)c3ccccc3)C2SC1.[Na+]` (stereo not drawn), “active”; with `C[C@@H]1CCCCO[C@@H](CN(C)C(=O)C2CCCCC2)[C@@H](C)CN([C@@H](C)CO)C(=O)c2cc(NS(=O)(=O)c3cccs3)ccc2O1`, “inactive”.
For `C[C@@H]1CN([C@@H](C)CO)C(=O)c2cccc(NC(=O)C3CCOCC3)c2O[C@H]1CN(C)Cc1ccc(C(=O)O)cc1` the value was “inactive”; for `O=C(O)c1cc(F)c2nc(N3[C@@H]4CC[C@H]3C[C@@H](OCc3c(-c5ccccc5OC(F)(F)F)noc3C3CC3)C4)sc2c1`, “active”; for `CC(C)(C)[S@@](=O)N1Cc2cc(C(=O)N[C@@H]3CCN(Cc4ccccc4)C3)nc(-c3cccc(-c4ccncc4)c3)c2[C@H]1CCO`, “inactive”.
`C[C@@H]1CN([C@H](C)CO)C(=O)c2cc(NC(=O)CCC(F)(F)F)ccc2O[C@@H]1CN(C)C(=O)Nc1ccc(C(F)(F)F)cc1`: the growth inhibition call is “inactive”.
For `CN(C)[C@@H]1C(=O)[C@@H](C(=O)NCNCCCC[C@H](N)C(=O)O)C(=O)[C@@]2(O)C(=O)[C@@H]3C(=O)c4c(O)cccc4[C@@](C)(O)[C@H]3C[C@@H]12` the value was “inactive”; for `O=C(C[C@@H]1CC[C@@H]2[C@H](COC[C@@H](O)CN2C(=O)Nc2cc(Cl)cc(Cl)c2)O1)N1CCOCC1`, “active”; for `CC(C)=CCc1c2c(c3occ(-c4ccc(O)cc4)c(=O)c3c1O)C=CC(C)(C)O2`, “inactive”.
Turning to `CC[C@@H]1OC(=O)C[C@@H](O)[C@H](C)[C@@H](O[C@@H]2O[C@H](C)[C@@H](O)[C@H](N(C)C)[C@H]2O)[C@@H](CCN2C[C@H](C)C[C@H](C)C2)C[C@@H](C)C(=O)/C=C/C(C)=C\[C@@H]1CO[C@@H]1O[C@H](C)[C@@H](O)[C@@H](OC)[C@H]1OC`, the growth inhibition call was “active”.
For `C[C@H](CO)N1C[C@H](C)[C@H](CN(C)S(=O)(=O)c2ccc3ccccc3c2)OCc2cnnn2CCCC1=O` the value was “inactive”.
For the compound `Nc1ccc(O)cc1`, the growth inhibition call was “inactive”.
For the compound `CCCCCCCCCCCCCCCC(=O)OC[C@H](NC(=O)C(Cl)Cl)[C@H](O)c1ccc([N+](=O)[O-])cc1`, the growth inhibition call is “inactive”.
For `Cc1ccc(-c2c[nH]c(=S)[nH]2)cc1` the value was “inactive”; for `COCC#Cc1cnc2c(c1)C(=O)N([C@H](C)CO)C[C@H](C)[C@@H](CN(C)S(=O)(=O)c1cn(C)cn1)O2`, “inactive”; for `Cc1ccc(S(=O)(=O)Nc2ccc3c(c2)C(=O)N(C)[C@H]2CC[C@@H](CC(=O)NCCc4ccncc4)O[C@H]2CO3)cc1`, “inactive”.
For `CNC[C@H]1OCCCC[C@@H](C)Oc2ccc(NC(=O)Nc3ccc(C(F)(F)F)cc3)cc2C(=O)N([C@H](C)CO)C[C@@H]1C`, the growth inhibition call was “inactive”.
On to `COc1ccccc1CNC(=O)C[C@@H]1CC[C@@H]2[C@H](COC[C@H](O)CN2C(=O)Nc2ccc(Cl)cc2)O1`, for which the growth inhibition call was “inactive”.
For `C[C@H]1CN([C@@H](C)CO)C(=O)c2cc(NC(=O)Nc3cccc4ccccc34)ccc2O[C@@H]1CN(C)Cc1ccc(-c2ccccc2)cc1` the value was “inactive”.
`COC(=O)c1ccc2c(c1)no[n+]2[O-]`: the growth inhibition call was “inactive”.
For `O=C(O)[C@@H]1C(=CCO)O[C@H]2CC(=O)N12` the value was “inactive”; for `CN[C@@H]1[C@@H](C)O[C@@H](O[C@H]2[C@H](C)O[C@@H](O[C@@H]3/C(C)=C/C[C@@H]4C[C@@H](C[C@]5(C=C[C@H](C)[C@@H](C(C)C)O5)O4)OC(=O)[C@@H]4C=C(C)[C@@H](O)[C@H]5OC/C(=C\C=C\[C@@H]3C)[C@]54O)C[C@@H]2OC)C[C@H]1OC`, “active”; for `C[C@@H]1CN([C@H](C)CN(C)C)C(=O)c2cc(NC(=O)Cc3cn(C)c4ccccc34)ccc2O[C@H]1CN(C)S(=O)(=O)c1ccc(Cl)cc1`, “inactive”.
For `COCC(=O)Nc1ccc2c(c1)[C@H]1C[C@H](CC(=O)N3CCOCC3)O[C@H](CO)[C@H]1O2` the value was “inactive”; for `C[C@H](CO)N1C[C@H](C)[C@H](CN(C)S(=O)(=O)c2ccc(F)cc2)Oc2c(NC(=O)C3CCOCC3)cccc2C1=O`, “inactive”.
With `O=C(C[C@@H]1C=C[C@@H](NS(=O)(=O)c2ccc(F)cc2)[C@H](CO)O1)N1CCC(Cc2ccccc2)CC1` the entry was “inactive”.
For `CCCCCCc1ccc(O)cc1O.Nc1c2ccccc2nc2ccccc12`, the growth inhibition call is “inactive”.
With `COc1cccc(NC(=O)N[C@@H]2CC[C@@H](CC(=O)N3CCN(C)CC3)O[C@@H]2CO)c1` the entry was “inactive”; with `O=C(C[C@@H]1CC[C@H]2[C@@H](COC[C@H](O)CN2C(=O)Nc2cc(Cl)cc(Cl)c2)O1)N1CCOCC1`, “inactive”; with `Cc1noc(C)c1S(=O)(=O)Nc1ccc2c(c1)C(=O)N([C@@H](C)CO)C[C@H](C)[C@@H](CN(C)Cc1ccc3c(c1)OCO3)O2`, “inactive”.
With `Cc1ccc(S(=O)(=O)N2C[C@@H](O)COC[C@H]3O[C@@H](CC(=O)NCCN4CCCCC4)CC[C@@H]32)cc1` the entry was “inactive”; with `C[C@H](CO)N1C[C@H](C)[C@H](CN(C)Cc2ccncc2)Oc2ccc(NC(=O)Nc3cccc4ccccc34)cc2CC1=O`, “inactive”.
With `Cn1cnc(S(=O)(=O)N2C[C@@H](O)COC[C@H]3O[C@@H](CC(=O)NCc4ccc(F)cc4)CC[C@@H]32)c1` the entry was “inactive”; with `Cc1cc(O)cc(=O)[nH]1`, “inactive”; with `C[C@@H]1CCCCO[C@@H](CN(C)Cc2ccc(C(=O)Nc3ccccc3N)cc2)[C@@H](C)CN([C@H](C)CO)C(=O)c2cc(NC(=O)C3CCCCC3)ccc2O1`, “inactive”.
With `Cc1noc(C)c1NC(=O)N(C)C[C@@H]1Oc2cc(Br)ccc2S(=O)(=O)N([C@@H](C)CO)C[C@H]1C`, the growth inhibition call was “inactive”.
With `COc1ccc2c3c([nH]c2c1)[C@H](CO)N(Cc1ccc(cc1)Cl)C[C@]13CCN(CCc2ccccc2)CC1` the entry was “inactive”; with `O=C(N[C@@H](c1ccccc1)c1ccc2ccccc2n1)C1CCN(CCOc2ccc(Cl)cc2)CC1`, “active”; with `Cc1noc(C)c1NC(=O)N(C)C[C@H]1Oc2ccc(NS(=O)(=O)c3ccccc3)cc2C(=O)N([C@@H](C)CO)C[C@H]1C`, “inactive”.
Regarding `C[C@H]1CN([C@@H](C)CO)C(=O)c2cc(NC(=O)CCCN(C)C)ccc2O[C@@H]1CN(C)C(=O)Nc1ccc(F)cc1`, the growth inhibition call was “inactive”.
Consider `Cc1cn([C@@H]2C[C@H](O)[C@@H](CO)O2)c(=O)[nH]c1=O`, for which the growth inhibition call is “inactive”.
With `C[C@H](CO)N1C[C@H](C)[C@@H](CN(C)C(=O)Nc2ccc3c(c2)OCCO3)OCc2cn(nn2)CCCC1=O` the entry was “inactive”.
